About 83,000 compounds went through this panel and 20% of them were active in at least one assay; those are over-represented in the sample as a whole.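 Percent growth is the endpoint: 0 to 100 indicates growth inhibition (40 means 60% inhibition), 0 means no net growth, and negative values indicate cell death.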 A number with no mark means an inactive call. The source made the active and inactive calls. The calls were made as follows: active = growth percent below 10; inactive = the rest.
Tests used:
Assay in all cases: NCI-60 one-dose screen, 48 h (100 = growth as untreated, 0 = no growth, -100 = all killed)
Settings in all cases: 10 µM
[1] = test system: SR leukemia
[2] = test system: RPMI-8226 leukemia
[3] = test system: OVCAR-8 ovarian
[4] = test system: OVCAR-5 ovarian
[5] = test system: OVCAR-4 ovarian
[6] = test system: SK-OV-3 ovarian
[7] = test system: IGROV1 ovarian
[8] = test system: OVCAR-3 ovarian
[9] = test system: HS 578T breast
[10] = test system: NCI/ADR-RES ovarian
[11] = test system: T-47D breast
[12] = test system: BT-549 breast
[13] = test system: MDA-MB-435 melanoma
[14] = test system: SW-620 colon
[15] = test system: MCF7 breast
[16] = test system: HCT-116 colon
[17] = test system: HCC-2998 colon
[18] = test system: KM12 colon

| Structure (SMILES) | growth [1] | growth [2] | growth [3] | growth [4] | growth [5] | growth [6] | growth [7] | growth [8] | growth [9] | growth [10] | growth [11] | growth [12] | growth [13] | growth [14] | growth [15] | growth [16] | growth [17] | growth [18] |
| --- | --- | --- | --- | --- | --- | --- | --- | --- | --- | --- | --- | --- | --- | --- | --- | --- | --- | --- |
| COc1ccccc1NC1=C(N2CCCCC2)C(=O)c2ccccc2C1=O | 76.3% | 40.2% | 84.7% | 96.2% | 69.7% | 102% | 100% | 87% | 93.3% | 87.3% | 77.4% | 94.2% | 93.2% | 93.4% | 74.8% | 78.1% | 91.7% | – |
| Fc1ccc2[nH]c3c(NCCCN4CCOCC4)ncnc3c2c1 | 52.1% | 46.4% | 68.3% | 85.6% | -38.6% (active) | 33.4% | 50.8% | 59.7% | 34.5% | 72.7% | 54.6% | 96.4% | 88.3% | 69.6% | 84.7% | 47.4% | 75.4% | – |
| CCn1nc(-c2ccc(C(=O)OC)cc2)nc2c(=O)n(C)c(=O)nc1-2 | 7.67% (active) | 61.2% | 45.8% | 105% | 14.1% | 9.16% (active) | 87.4% | 25.7% | 35.6% | 70% | 84.1% | 98.2% | 64.1% | 97.7% | 80% | 51.5% | 116% | – |
| CN(C)CCCN(Cc1ccccc1O)C(=S)Nc1ccc(Cl)cc1 | 95% | 93.5% | 98.2% | 110% | 111% | 107% | 106% | 112% | 89% | 104% | 93.4% | 105% | 109% | 100% | 99% | 108% | 83.4% | 105% |
| CC1(CO)CCCC12OCCO2 (stereo unspecified) | 93.3% | 100% | 106% | 97.3% | 111% | 111% | 104% | 108% | 119% | 113% | 111% | 99.9% | 92.8% | 108% | 95.2% | 105% | 111% | 112% |
| COc1ccccc1CNCCCN1C(=O)c2ccc3c4c(ccc(c24)C1=O)C(=O)N(CCCNCCNCCCN)C3=O | 13.6% | 60.8% | 12.4% | 65.9% | -94.8% (active) | 52.8% | 13.4% | -14% (active) | 54.6% | 96.7% | 17.9% | 69.4% | 10.4% | 8.12% (active) | -39.1% (active) | 1.05% (active) | 14.7% | 15.4% |
| O=C(Nc1cccc(Cl)c1)OCC(COC(=O)Nc1cccc(Cl)c1)(COC(=O)Nc1cccc(Cl)c1)[N+](=O)[O-] | 22.4% | 19.5% | 44% | 89.1% | 30.8% | 64.8% | 42.3% | 20.6% | 52.1% | 35.4% | 14.7% | 50.8% | 39.9% | 45.6% | 21.1% | 16.3% | 36.9% | 23.8% |
| COc1cc(-c2nc3ccccc3[nH]2)ccc1OCc1nnc(-c2ccc(Br)cc2)o1 | -25.7% (active) | 51.5% | 75.7% | 109% | 85.1% | 108% | 87.4% | 110% | 78.4% | 92.5% | 68.4% | 98.4% | 81% | 102% | 53.6% | 59.9% | 102% | 69.2% |
| CCOC(=O)c1ccc(N(C=O)CCC(=O)CCl)cc1 | 5.14% (active) | -20.4% (active) | 3.69% (active) | 4.98% (active) | 18.8% | 30.7% | 2.75% (active) | -5.41% (active) | 33.2% | 21.4% | -4.12% (active) | -63.2% (active) | -23.9% (active) | 7.93% (active) | -8.44% (active) | 1.64% (active) | 14.2% | 4.98% (active) |
| c1ccc(C2CCCCC2)c(OCCCCCN2CCNCC2)c1 | -32.9% (active) | -14.6% (active) | 83.2% | 93.8% | 68.5% | 94.9% | 56.7% | 76.9% | 76% | 70% | 28% | 72.4% | 47.2% | 11.3% | -34.4% (active) | -7.58% (active) | -68.8% (active) | 35.6% |
| CCc1c(C)[nH]c(=O)c(C(N)=O)c1C#N | 91.7% | 105% | 104% | 109% | 115% | 100% | 107% | 116% | 95.5% | 119% | 94.1% | 97.4% | 101% | 97.7% | 97% | 95.7% | 87.7% | 106% |
| Cc1nn2c(/C=C3/C(=O)Nc4ccc(Cl)cc43)c(-c3ccccc3)nc2s1 | -12.7% (active) | 23.7% | 14.6% | 73.6% | -52.3% (active) | -0.11% (active) | 3.8% (active) | 9.92% (active) | -6.37% (active) | 38.3% | -1.58% (active) | 48.8% | 44.4% | 44.2% | 38.5% | 7.12% (active) | 102% | 59.1% |
| Cc1ccc2c(c1)-c1cc(C)nn1-c1ccc(C#N)cc1O2 | 28% | 54.3% | 70.4% | 94.1% | 76.9% | 53.3% | 64.5% | 61.8% | 56.4% | 40.1% | 51.8% | 78.5% | 8.67% (active) | 41% | 42% | 27.6% | 90% | 56.9% |
| COc1ccc(/C=C2\CCC3C(CCCC34OCCO4)C2=O)cc1 (stereo unspecified) | 35.5% | 81.2% | 97.2% | 91.7% | 100% | 97.1% | 83% | 75% | 106% | 75.8% | 75.4% | 88.4% | 29.9% | 75.6% | 70.6% | 92.4% | 92.4% | 67.7% |
| Cc1nc2scc(-c3ccc(Cl)cc3)n2c(=O)c1CCN1CCOCC1 | 81.4% | 93.5% | 104% | 116% | 95.1% | 94.1% | 79.2% | 104% | 106% | 108% | 76.6% | 103% | 95.8% | 105% | 90.2% | 105% | 106% | 107% |
| CCc1ccc(-c2nnc(COc3ccc(-c4nc5cc(Cl)c(Cl)cc5[nH]4)cc3OC)o2)cc1 | 0.504% (active) | 56.9% | 28.9% | 103% | 45.9% | 96.9% | 64.5% | 65.6% | 77% | 55% | 43.6% | 105% | 65.2% | 53% | 15.4% | 1.36% (active) | 82.8% | 44.1% |
| COc1ccc(-c2nc3sc(-c4ccccc4)c(-c4ccccc4)n3c2/C=C/c2ccc(F)cc2)cc1 | 90.5% | 95.5% | 85% | 88.2% | 83.2% | 91.1% | 115% | 94.1% | 95.8% | 103% | 77.6% | 112% | 97.1% | 95.5% | 73.8% | 77.3% | 92.8% | 90.7% |
| Cc1cc(C#Cc2ccccc2)ccc1-n1c(/C=C/c2cc(O)ccc2O)nc2ccccc2c1=O | -26% (active) | -18.1% (active) | 16.3% | -24.5% (active) | 19.2% | -49.3% (active) | -12.6% (active) | -46.2% (active) | 31.8% | 6.37% (active) | -16.8% (active) | -11.1% (active) | -56.3% (active) | 5.7% (active) | 2.03% (active) | -43.8% (active) | -49.6% (active) | -5.21% (active) |

— PubChem BioAssay (NCI)
